From PubChem BioAssay (NCI)
The panel holds about 83,000 compounds, 20% with a hit somewhere; the sample as a whole holds those more often.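 Assay: single dose, 48 h. Readout: percent growth (0 = no net growth; negative = cell death). Active: <10.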 The source made the active and inactive calls.

Legend:
Test in all cases: NCI-60 one-dose screen, 48 h (100 = growth as untreated, 0 = no growth, -100 = all killed)
Conditions in all cases: 10 µM unless noted
HCT-15 colon = tested on: HCT-15 colon
HT29 colon = tested on: HT29 colon
SNB-75 CNS = tested on: SNB-75 CNS
U251 CNS = tested on: U251 CNS
PC-3 prostate = tested on: PC-3 prostate
SK-MEL-5 melanoma = tested on: SK-MEL-5 melanoma
UACC-62 melanoma = tested on: UACC-62 melanoma
LOX IMVI melanoma = tested on: LOX IMVI melanoma
SK-MEL-28 melanoma = tested on: SK-MEL-28 melanoma

Measured: growth

Cl.[Pt].[c-]1ccccc1-c1ccccn1.c1ccc(P(c2ccccc2)C([PH+](c2ccccc2)c2ccccc2)[PH+](c2ccccc2)c2ccccc2)cc1
inactive: HT29 colon 10.4% | U251 CNS 10.7% | UACC-62 melanoma 16.8% | LOX IMVI melanoma 12.1% | SK-MEL-28 melanoma 34%
active: HCT-15 colon 7.95% | SNB-75 CNS 7.24% | PC-3 prostate 9.46% | SK-MEL-5 melanoma -87.3%

Nc1c(C(=O)Nc2ccccc2)sc2nc3c(cc12)CCCCCC3
active: HT29 colon -9.08% | SNB-75 CNS 4.5% | U251 CNS 9.62% | SK-MEL-5 melanoma 9.45%
inactive: HCT-15 colon 16.3% | PC-3 prostate 31.8% | LOX IMVI melanoma 35.1% | SK-MEL-28 melanoma 27.8%

CCCCN1CCN(c2ccc3nc(-c4ccc5nc(-c6cc(OC)c(OC)c(OC)c6)[nH]c5c4)[nH]c3c2)CC1
inactive: HCT-15 colon 99.2% | HT29 colon 56% | SNB-75 CNS 38.7% | U251 CNS 56.3% | PC-3 prostate 57.4% | SK-MEL-5 melanoma 44.8% | UACC-62 melanoma 39.5% | LOX IMVI melanoma 40.7% | SK-MEL-28 melanoma 66.3%

c1ccc2c(c1)nc(-n1ccnc1)c1nc3ccccc3n12
inactive: HCT-15 colon 82.7% | HT29 colon 74% | SNB-75 CNS 70% | U251 CNS 61.5% | PC-3 prostate 68% | UACC-62 melanoma 72% | LOX IMVI melanoma 71%

CC/C=C/[C@@H]1C=C[C@@H]2CCC[C@H]2[C@@H]1CC[C@H](O)[C@H](C)N
active: HCT-15 colon -73.8% | HT29 colon 2.11% | U251 CNS -79.7% | SK-MEL-5 melanoma -92.8% | UACC-62 melanoma -42.1% | LOX IMVI melanoma -91.6% | SK-MEL-28 melanoma -87.1%
inactive: SNB-75 CNS 22.4% | PC-3 prostate 30.4%
